# Data taken from the supplement of paper PMC12669032.
# Tested on: Streptococcus salivarius
# Assay: growth AUC relative to DMSO control (median of replicates) (fraction); higher = more growth (less inhibition), active = hit call of the paper
# Conditions: 20 µM; 24 h;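 active = AUC reduced over 20% with Padj below 0.05 in at least 2 of 3 replicates; inactive = otherwise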
# In short: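 Gut bacteria were grown singly in mGAM at 37 °C without oxygen, from OD600 0.05, alongside 20 µM compound in 1% DMSO, and OD600 was read each hour for 24 h. Area under the growth curve was normalised to the median of solvent-only wells per plate, or to row and column medians on the industrial chemical plate. The minimum OD was set to 0 beforehand, and the reported value is the median of three biological replicates grown on separate days.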
row,Compound,growth AUC
1,COC(=O)COc1cc(Cl)c(Cl)cc1Cl,1.01 (inactive)
2,Clc1ccc(C2(Cn3cncn3)CC(Br)CO2)c(Cl)c1 (centres undefined),0.988 (inactive)
3,CC(C)OC(=O)Nc1ccccc1,1.01 (inactive)
4,CCN(CC)N=O,0.964 (inactive)
5,CCCN(CC1CC1)c1c([N+](=O)[O-])cc(C(F)(F)F)cc1[N+](=O)[O-],1.03 (inactive)
6,ClC(Cl)=C(c1ccc(Cl)cc1)c1ccc(Cl)cc1,0.965 (inactive)
7,CC1CCCCC1NC(=O)Nc1ccccc1 (mixture of isomers),1.02 (inactive)
8,Oc1cccc2cccnc12,0.995 (inactive)
9,C[Si](Cn1cncn1)(c1ccc(F)cc1)c1ccc(F)cc1,0.988 (inactive)
10,CC(C)(COCc1cccc(Oc2ccccc2)c1)c1ccc(OC(F)(F)Br)cc1,0.966 (inactive)
11,Cc1cc(Cl)ccc1O[C@H](C)C(=O)O,0.988 (inactive)
12,COC(=O)NS(=O)(=O)c1ccc(N)cc1,0.893 (inactive)
13,O=C(O)c1ccccc1C(=O)Nc1cccc2ccccc12,0.932 (inactive)
14,CC(=O)O.CC(=O)O.CC(=O)O.NC(N)=NCCCCCCCCNCCCCCCCCN=C(N)N,0.454 (active)
15,O=C(NC(=O)c1c(F)cccc1F)Nc1cc(Cl)c(OC(F)(F)C(F)C(F)(F)F)cc1Cl (centres undefined),0.958 (inactive)
16,CCc1cccc(CC)c1N(COC)C(=O)CCl,0.981 (inactive)
17,CNC(=O)/C=C(\C)OP(=O)(OC)OC,1.04 (inactive)
18,OC(Cc1ccccc1Cl)(Cn1cncn1)C1(Cl)CC1 (centres undefined),0.998 (inactive)
19,CCCCN(CC)C(=O)SCCC,0.996 (inactive)
20,CCOCCN(C(=O)CCl)C(=C(C)C)c1ccccc1,0.993 (inactive)

row,Compound,growth AUC
1,CNC(=O)c1cc(Cl)cc(C)c1NC(=O)c1cc(Br)nn1-c1ncccc1Cl,0.99 (inactive)
2,CCOP(=S)(OCC)Oc1ccc(Cl)cc1Cl,1.04 (inactive)
3,CCCCCCCC(=O)Oc1c(I)cc(C#N)cc1I,0.805 (inactive)
4,O=[N+]([O-])c1ccc(Oc2ccc(Cl)cc2Cl)cc1,0.981 (inactive)
5,C[C@@H](Oc1ccc(Cl)cc1Cl)C(=O)O,0.919 (inactive)
6,O=[N+]([O-])c1c(Cl)c(Cl)c(Cl)c(Cl)c1Cl,1 (inactive)
7,O=c1oc2ccccc2c(O)c1C1CC(c2ccc(-c3ccc(Br)cc3)cc2)Cc2ccccc21 (centres undefined),0.393 (active)
8,Oc1ccc(Cl)cc1Cc1cc(Cl)ccc1O,0.445 (active)
9,CC(C)C(C(=O)OC(C#N)c1cccc(Oc2ccccc2)c1)c1ccc(OC(F)F)cc1 (centres undefined),0.993 (inactive)
10,ClC1=C(Cl)C2(Cl)C3C4C=CC(C4)C3C1(Cl)C2(Cl)Cl (centres undefined),0.995 (inactive)
11,CC(C)C1(C)N=C(c2nc3ccccc3cc2C(=O)O)NC1=O (centres undefined),0.935 (inactive)
12,CCCCOC(=O)[C@@H](C)Oc1ccc(Oc2ccc(C#N)cc2F)cc1,0.954 (inactive)
13,O=C1C=C(N(Cc2ccc(Cl)nc2)CC(F)F)CO1,0.979 (inactive)
14,COC(=O)C1(O)c2ccccc2-c2ccccc21,1 (inactive)
15,CCS(=O)c1c(C#N)nn(-c2c(Cl)cc(C(F)(F)F)cc2Cl)c1N (centres undefined),1.06 (inactive)
16,CCOP(=S)(OCC)Oc1ccc([N+](=O)[O-])cc1,0.93 (inactive)
17,FC(F)C(F)(F)OCC(Cn1cncn1)c1ccc(Cl)cc1Cl (centres undefined),0.996 (inactive)
18,COC(=O)NCc1cc(/C(C)=N/OCc2cccc(C)n2)ccc1Cl,1.01 (inactive)
19,C[N+](C)(C)CCCl.[Cl-],1.03 (inactive)
